Source: PubChem BioAssay (NCATS)
Where “and” joins values, the source holds several entries; their conditions need not be identical. Equal entries are not always repeated. Records with an inconclusive call do not appear. Calls of active or inactive are those of the source. Unless noted, calls follow the shape of the dose curve; as a rule, active = well fitted curve in the direction sought with a large enough effect; inconclusive = small, poorly fitted or top-dose-only effect, or another doubt; inactive = no such curve, though single readings can be large; an effect the other way counts as inactive or inconclusive.

What was measured:
[1] = target: Mitogen-activated protein kinase 10 (Mus musculus) (UniProt Q61831); experiment: JNK3 AlphaScreen Assay (AID 530; active = well fitted curve in either direction with a large enough effect, not every such curve was filed as active;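 also: kinase came from lysate of stimulated human HepG2 cells; signal reports phosphorylation of biotinylated GST-cJun 1-79 at Ser73 with 10 µM ATP; % is scaled to controls: 0 for no effect and ±100 for the full control effect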)
How it was run: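 JNK3 came from HepG2 lysates pre-activated with IL-1beta and TNF-alpha and phosphorylated biotinylated GST-cJun (1-79) at 10 uM ATP, pH 7.6, room temperature. Compounds were titrated. AlphaScreen signal used anti-phospho-cJun (Ser73) antibody.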

[2] = Cell Viability - NIH 3T3 (AID 541); settings: NIH 3T3 cell viability, qHTS; activity change, negative = cytotoxicity: at 92.2 µM (top of the series);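 also: cells exposed to compound for 40 hours; nearly all actives have a fitted effect of over 25% in size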; also: potency is read from the fitted curve at half-maximal effect;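 as to activity change, negative = cytotoxicity: plate controls were DMSO alone for no effect and tamoxifen positive control for full effect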
How it was run: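 NIH 3T3 mouse embryo fibroblasts (1000 cells/well) were plated in complete medium and treated with compound for 40 hr at 37 °C. Viability was read as intracellular ATP by CellTiter-Glo luminescence; AC50 values came from Hill-equation fits of concentration-response data.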

[3] = Cell Viability - Mesenchymal (AID 546);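 also: cells exposed to compound for 40 hours before reading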
How it was run: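 Normal human renal glomerulus-derived kidney mesenchymal cells, 1000 per well in complete medium, were treated with compounds for 40 hr at 37 °C. Viability was read as intracellular ATP by CellTiter-Glo luminescence; AC50 values came from Hill-equation fits of qHTS concentration-response data.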

[4] = Cellular Toxicity (caspase-3) MRC-5 (AID 659);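 also: 0% = DMSO basal and 100% = 10 µM staurosporine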
How it was run: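 Luminescence from caspase-cleaved aminoluciferin substrate (Caspase-Glo 3/7, 1 hr RT) reports caspase 3/7 activity in MRC-5 lung fibroblasts after 16 hr compound exposure. Normalized to DMSO basal and 10 uM staurosporine as 100%; AC50 from Hill fits.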

[5] = target: Cytochrome P450 3A4 (Homo sapiens) (UniProt P08684); experiment: qHTS Assay for Inhibitors and Substrates of Cytochrome P450 3A4 (AID 884); also: nearly all actives have a fitted effect of over 50% in size; also: potency is read from the fitted curve at half-maximal effect
How it was run: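 20 nM human CYP3A4 with 25 uM Luciferin-PPXE (at KM) in 200 mM KPO4, preincubated 10 min with compound; NADPH regeneration started a 60 min RT reaction. Luciferin detected by luminescence, normalized to 57 uM ketoconazole as full inhibition.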

[6] = MultiTox-Fluor Cytotoxicity Assay - LYMP1-002 - Live Cells (AID 955); also: % is scaled to controls: 0 for no effect and ±100 for the full control effect
How it was run: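 Human lymphoblastoid LYMP1-002 cells, 2500/well in complete medium, rested 5 hr at 37 C, then exposed to compounds for 16 hr at 37 C. Live-cell protease cleavage of GF-AFC read by fluorescence (Ex/Em 405/510) after 60 min at room temperature; AC50 from Hill fits.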

[7] = MultiTox-Fluor Cytotoxicity Assay - LYMP1-002 - Dead Cells (AID 960);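 also: 0% = DMSO and 100% = tetraoctylammonium bromide; nearly all actives have a fitted effect of over 60% in size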
How it was run: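 Human lymphoblastoid cells (LYMP1-002), 2500/well in complete medium, were exposed to compounds for 16 hr at 37 C. Dead-cell protease activity was read as bis-AAF-R110 fluorescence (Ex/Em 485/520), normalized to DMSO and 15 uM tetraoctylammonium bromide; AC50 from Hill fits.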

[8] = Cell Viability - LYMP2-003 (AID 965);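 also: cells exposed to compounds for 24 h before reading; 0% = DMSO only and full effect = 92 µM tetraoctylammonium bromide; nearly all actives have a fitted effect of over 50% in size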
How it was run: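 Acute cytotoxicity is scored as a concentration-dependent drop in intracellular ATP, measured by luciferase luminescence in human lymphoblastoid cells treated for 24 hours at 37 C. AC50 values derive from Hill-equation modelling.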

[9] = Cell Viability - LYMP2-017 (AID 972); also: % is scaled to controls: 0 for no effect and ±100 for the full control effect; nearly all actives have a fitted effect of over 55% in size
How it was run: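 Human lymphoblastoid cells (2500/well) were seeded in complete medium, held 5 hr at 37 C, then exposed to compounds for 24 hr at 37 C. Intracellular ATP was read by CellTiter-Glo luminescence after 30 min at room temperature, with AC50 values from Hill-equation fits.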

[10] = Cell Viability - LYMP2-021 (AID 974);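 also: compound exposure lasts 24 hours at 37 °C; % is scaled to controls: 0 for no effect and ±100 for the full control effect; nearly all actives have a fitted effect of over 55% in size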
How it was run: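 Human lymphoblastoid cells (2500/well) were preincubated 5 hr at 37 C, then exposed to compounds for 24 hr at 37 C in complete medium. Intracellular ATP was read by CellTiter-Glo luminescence; AC50 came from Hill-equation fits of concentration-response data.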

[11] = Cell Viability - LYMP2-016 (AID 984); also: % is scaled to controls: 0 for no effect and ±100 for the full control effect; nearly all actives have a fitted effect of over 55% in size
How it was run: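 Acute toxicity in a Coriell human lymphoblastoid line is scored as loss of intracellular ATP over 24 h of treatment in complete medium. CellTiter-Glo signal is fitted across concentrations with the Hill equation to give AC50.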

[12] = Cell Viability - LYMP1-002 - Assay at 24 hr (AID 993); also: % is scaled to controls: 0 for no effect and ±100 for the full control effect
How it was run: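 Human lymphoblastoid LYMP1-002 cells, 2500/well in complete medium, were treated with compounds for 24 h at 37 C; intracellular ATP was read by CellTiter-Glo luminescence. AC50 values came from Hill-equation fits of qHTS concentration-response data.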

[13] = target: Vitamin D3 receptor (Homo sapiens) (UniProt P11473); experiment: qHTS assay for small molecule agonists of vitamin D receptor signaling (AID 588543; calls by dose curve;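 also: 0% = DMSO basal and 100% = reference agonist control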)
How it was run: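 qHTS in agonist mode: compound titrations stimulate a VDR-driven β-lactamase reporter in HEK293T cells over 16 h at 37 °C. Response normalized to 50 nM 1α,25-dihydroxyvitamin D3 = 100%, DMSO = 0%; Hill fitting gives EC50 and maximal response.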

[14] = qHTS assay for small molecule disruptors of the mitochondrial membrane potential - 5 hr assay (AID 651755; calls by dose curve; also: nearly all actives have a fitted effect of over 40% in size; also: potency is read from the fitted curve at half-maximal effect)
How it was run: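 HepG2 cells, attached overnight at 37C, were exposed to compound or DMSO for 5 hr at 37C, 5% CO2. Mito-MPS dye was then added for 30 min, and fluorescence read at 490/535 nm (monomers) and 540/590 nm (aggregates).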

[15] = target: Tumor necrosis factor (Homo sapiens) (UniProt P01375); experiment: qHTS assay to identify small molecules that stimulate Tumor Necrosis Factor-alpha (TNF-alpha) secretion (AID 651757; active = well fitted curve in the direction sought with a large enough effect in the signal ratio; the % refers to the signal ratio; also: 0% is about no effect)
How it was run: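 THP-1 cells were exposed to compounds for 17 hrs at 37 C, after which secreted TNF-alpha was measured by homogeneous HTRF (TR-FRET) using cryptate- and XL665-labeled anti-TNF-alpha antibodies, read after 3 hr at room temperature.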

[16] = target: Nuclear receptor ROR-gamma (Homo sapiens) (UniProt P51449); experiment: qHTS assay for small molecule antagonists of the retinoid-related orphan receptor gamma (ROR-gamma) signaling pathway (AID 651802); also: % is scaled to controls: 0 for no effect and ±100 for the full control effect; nearly all actives have a fitted effect of over 60% in size
How it was run: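 CHO cells carrying TET-inducible ROR-gamma and an ROR response element–luciferase reporter were exposed to compound, then induced with doxycycline. After 16hr at 37C, luminescence was read; lower signal indicates antagonism.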

[17] = qHTS assay for small molecule agonists of the antioxidant response element (ARE) signaling pathway measured by Nrf2-dependant transcriptional activity - cell viability counter screen (AID 720653; active = well fitted curve in the direction sought with a large enough effect in the repeat runs; an effect the other way counts as inactive or inconclusive; also: % is scaled to controls: 0 for no effect and ±100 for the full control effect); settings: ARE-bla HepG2 viability, CellTiter-Glo ATP luminescence, 16 h; active compounds read low
How it was run: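 ARE-bla HepG2 cells (2,000/well) rested 5 hrs at 37C/5% CO2, then exposed to compounds in DMSO for 16 hrs. Viability was read in the same wells as intracellular ATP by luminescence, 30 min at room temperature after reagent addition.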

[18] = target: Nuclear receptor subfamily 1 group I member 2 (Rattus norvegicus) (UniProt Q9R1A7); experiment: qHTS assay for small molecule activators of the rat pregnane X receptor (rPXR) signaling pathway (AID 651751; call rule not given here; also: 0% is about no effect); settings: rPXR reporter cells, luciferase (One-Glo), 24 h
[19] = qHTS assay for small molecule activators of the human pregnane X receptor (PXR) signaling pathway (AID 720659; call rule not given here; also: 0% is about no effect)
[20] = Cellular Toxicity (caspase-3) Hek293 (AID 664); settings: HEK293 caspase-3 activation, DMSO = 0%, 100 µM tamoxifen = 100%; at 92.2 µM (top of the series);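 also: cells exposed to compound for 16 h at 37 °C before readout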
How it was run: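 HEK293 cells were exposed to compounds in complete medium for 16 hr at 37 °C, then caspase-3/7 activity was read by Caspase-Glo 3/7 luminescence after 20 min at room temperature. Data normalized to DMSO and 100 uM tamoxifen; AC50 from Hill fits.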

Sequence of Nuclear receptor ROR-gamma (Homo sapiens) (P51449 whole entry, looked up): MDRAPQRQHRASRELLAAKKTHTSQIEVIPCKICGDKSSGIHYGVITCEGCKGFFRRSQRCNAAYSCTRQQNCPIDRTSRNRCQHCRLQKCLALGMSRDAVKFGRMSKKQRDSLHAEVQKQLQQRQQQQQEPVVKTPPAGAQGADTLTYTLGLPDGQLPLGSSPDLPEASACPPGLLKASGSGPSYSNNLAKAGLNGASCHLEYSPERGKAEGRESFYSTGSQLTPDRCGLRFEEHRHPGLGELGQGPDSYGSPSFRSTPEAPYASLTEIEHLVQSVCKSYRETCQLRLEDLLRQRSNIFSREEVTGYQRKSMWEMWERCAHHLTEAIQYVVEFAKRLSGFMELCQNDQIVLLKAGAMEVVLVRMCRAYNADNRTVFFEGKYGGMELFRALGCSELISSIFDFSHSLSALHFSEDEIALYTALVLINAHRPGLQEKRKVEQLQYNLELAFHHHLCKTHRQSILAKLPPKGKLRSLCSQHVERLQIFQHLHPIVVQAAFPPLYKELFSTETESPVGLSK
Sequence of Tumor necrosis factor (Homo sapiens) (P01375 whole entry, looked up): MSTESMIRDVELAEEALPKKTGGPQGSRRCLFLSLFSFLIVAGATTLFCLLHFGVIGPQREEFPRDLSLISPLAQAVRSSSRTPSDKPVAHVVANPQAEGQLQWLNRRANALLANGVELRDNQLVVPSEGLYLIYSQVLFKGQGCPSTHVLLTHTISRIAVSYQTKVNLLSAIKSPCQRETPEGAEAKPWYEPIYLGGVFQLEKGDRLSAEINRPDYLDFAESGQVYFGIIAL
Sequence of Nuclear receptor subfamily 1 group I member 2 (Rattus norvegicus) (Q9R1A7 whole entry, looked up): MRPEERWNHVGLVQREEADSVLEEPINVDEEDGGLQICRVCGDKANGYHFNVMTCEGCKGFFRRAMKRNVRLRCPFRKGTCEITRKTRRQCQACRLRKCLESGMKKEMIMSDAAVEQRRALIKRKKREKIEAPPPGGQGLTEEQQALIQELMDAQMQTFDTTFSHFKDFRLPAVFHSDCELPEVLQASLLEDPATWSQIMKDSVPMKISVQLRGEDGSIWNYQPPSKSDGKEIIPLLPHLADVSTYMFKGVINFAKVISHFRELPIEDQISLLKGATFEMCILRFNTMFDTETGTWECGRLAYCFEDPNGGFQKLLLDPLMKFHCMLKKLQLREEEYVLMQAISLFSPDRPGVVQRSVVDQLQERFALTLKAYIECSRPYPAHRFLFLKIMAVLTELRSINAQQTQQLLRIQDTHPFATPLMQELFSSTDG
Sequence of Vitamin D3 receptor (Homo sapiens) (P11473 whole entry, looked up): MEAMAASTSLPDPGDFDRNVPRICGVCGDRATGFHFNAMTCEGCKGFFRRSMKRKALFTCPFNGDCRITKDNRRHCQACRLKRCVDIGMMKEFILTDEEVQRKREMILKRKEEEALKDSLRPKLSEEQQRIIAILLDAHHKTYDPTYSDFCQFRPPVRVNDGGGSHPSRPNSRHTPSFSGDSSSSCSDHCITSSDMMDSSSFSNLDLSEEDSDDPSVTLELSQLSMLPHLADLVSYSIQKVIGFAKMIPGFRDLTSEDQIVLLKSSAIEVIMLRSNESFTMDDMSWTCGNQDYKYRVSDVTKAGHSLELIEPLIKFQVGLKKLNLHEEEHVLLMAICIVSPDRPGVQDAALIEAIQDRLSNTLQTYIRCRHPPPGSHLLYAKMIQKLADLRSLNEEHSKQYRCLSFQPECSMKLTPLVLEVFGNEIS
Sequence of Cytochrome P450 3A4 (Homo sapiens) (P08684 whole entry, looked up): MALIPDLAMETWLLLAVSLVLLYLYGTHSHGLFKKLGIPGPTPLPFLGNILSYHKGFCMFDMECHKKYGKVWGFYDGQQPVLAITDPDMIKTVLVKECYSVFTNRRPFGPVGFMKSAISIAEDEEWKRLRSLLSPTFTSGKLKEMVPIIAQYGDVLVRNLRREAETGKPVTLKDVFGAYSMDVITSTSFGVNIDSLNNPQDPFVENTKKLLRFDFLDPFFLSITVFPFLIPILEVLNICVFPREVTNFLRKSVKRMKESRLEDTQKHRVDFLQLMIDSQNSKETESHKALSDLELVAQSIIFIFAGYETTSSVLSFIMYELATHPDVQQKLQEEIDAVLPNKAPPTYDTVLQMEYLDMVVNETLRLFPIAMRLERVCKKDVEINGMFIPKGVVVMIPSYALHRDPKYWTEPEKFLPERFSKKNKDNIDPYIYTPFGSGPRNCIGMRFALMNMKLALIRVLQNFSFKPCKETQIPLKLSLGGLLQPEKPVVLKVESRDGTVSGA

C1CC2OC2CC1C1CO1 (configuration not stated)
inactive: Potency [1] | Potency [2] | Potency [3] | outcome [4] | Potency [5] | outcome [6] | Potency [7] | Potency [8] | Potency [9] | Potency [10] | Potency [11] | Potency [12] | outcome [13] | Potency [14] | outcome [15] | Potency [16] | max response [17] -8.97% and -5.29% | max response [18] -1.19% and -4.43% | outcome [19]

FC(Cl)(Cl)Cl
inactive: Potency [1] | Potency [2] | Potency [3] | outcome [4] | caspase-3 activation [20] -1.27% | Potency [5] | outcome [6] | Potency [8] | Potency [10] | Potency [11] | outcome [13] | Potency [14] | outcome [15] | Potency [16] | max response [17] -4.09% | outcome [19]

ClC=CCl
inactive: Potency [1] | Potency [3] | outcome [4] | caspase-3 activation [20] -1.83% | Potency [5] | outcome [6] | Potency [7] | Potency [9] | Potency [10] | Potency [11] | Potency [12] | outcome [13] | Potency [14] | outcome [15] | Potency [16] | max response [17] -14.4% | max response [18] -4.21% | outcome [19]
active: Potency [2] 0.0631 µM

C=CCCl
inactive: Potency [1] | Potency [2] | Potency [3] | outcome [4] | caspase-3 activation [20] 0.123% | Potency [5] | outcome [6] | Potency [7] | Potency [8] | Potency [9] | Potency [10] | Potency [11] | Potency [12] | outcome [13] | Potency [14] | outcome [15] | Potency [16] | max response [17] -2.66% | max response [18] 0.623% | outcome [19]

CCC/C=N/O
inactive: Potency [1] | Potency [2] | Potency [3] | outcome [4] | caspase-3 activation [20] -0.0645% | Potency [5] | outcome [6] | Potency [7] | Potency [9] | Potency [10] | Potency [11] | Potency [12] | outcome [13] | Potency [14] | outcome [15] | Potency [16] | max response [17] -12.8% | max response [18] -0.891% | outcome [19]

O=S(=O)(O)F
inactive: Potency [1] | Potency [2] | Potency [3] | outcome [4] | caspase-3 activation [20] 4.29% | Potency [5] | outcome [6] | Potency [7] | Potency [8] | Potency [10] | Potency [11] | Potency [12] | outcome [13] | Potency [14] | outcome [15] | max response [17] -6.55% | max response [18] 0.583% | outcome [19]

CCC[N+](=O)[O-]
inactive: Potency [1] | Potency [2] | Potency [3] | outcome [4] | caspase-3 activation [20] 0.185% | Potency [5] | outcome [6] | Potency [7] | Potency [9] | Potency [10] | Potency [12] | outcome [13] | Potency [14] | outcome [15] | Potency [16] | max response [17] -3.7% | max response [18] 7.37% | outcome [19]

CN(C)C(=O)Nc1ccc(Cl)cc1
inactive: Potency [1] | Potency [2] | Potency [3] | outcome [4] | caspase-3 activation [20] 2.1% | Potency [5] | Potency [7] | Potency [8] | Potency [9] | Potency [10] | Potency [11] | Potency [12] | outcome [13] | Potency [14] | outcome [15] | Potency [16] | max response [18] 6.29% and 10.4% | outcome [19]

[O-][Cl+]O
inactive: Potency [1] | Potency [2] | Potency [3] | outcome [4] | caspase-3 activation [20] 1.6% | Potency [5] | outcome [6] | Potency [7] | Potency [8] | Potency [9] | Potency [11] | Potency [12] | outcome [13] | Potency [14] | outcome [15] | Potency [16] | max response [17] 3.42%

CCC#N
inactive: Potency [1] | Potency [2] | Potency [3] | outcome [4] | caspase-3 activation [20] -0.76% | Potency [5] | outcome [6] | Potency [7] | Potency [8] | Potency [9] | Potency [10] | Potency [11] | Potency [12] | outcome [13] | outcome [15] | Potency [16] | max response [17] 13.6% | max response [18] -2.01% | outcome [19]

CC(C)C#N
inactive: Potency [1] | Potency [2] | Potency [3] | outcome [4] | caspase-3 activation [20] 1.03% | Potency [5] | outcome [6] | Potency [7] | Potency [8] | Potency [9] | Potency [10] | Potency [11] | Potency [12] | Potency [14] | outcome [15] | Potency [16] | max response [17] 1.74% | max response [18] 3.94% | outcome [19]

Cc1ccc(N)cc1N
inactive: Potency [1] | Potency [2] | Potency [3] | outcome [4] | Potency [5] | outcome [6] | Potency [8] | Potency [9] | Potency [10] | Potency [11] | Potency [12] | outcome [13] | Potency [16] | max response [17] 0.265% and 5.03% | max response [18] 12.5% and 3.01% | outcome [19]
active: Potency [14] 29.8 µM

C=CCc1cc(OC)c2c(c1)OCO2
active: Potency [5] 10 µM
inactive: Potency [1] | Potency [2] | caspase-3 activation [20] 1.27% | outcome [6] | Potency [7] | Potency [8] | Potency [9] | Potency [11] | Potency [12] | outcome [13] | Potency [14] | outcome [15] | Potency [16] | max response [17] -2.49% | max response [18] -3.31% | outcome [19]

NNC(N)=S
inactive: Potency [1] | Potency [2] | caspase-3 activation [20] 0.435% | Potency [5] | outcome [6] | Potency [7] | Potency [8] | Potency [9] | Potency [11] | Potency [12] | outcome [13] | Potency [14] | outcome [15] | Potency [16] | max response [17] 16.5% | max response [18] 0.379% | outcome [19]

Cc1cc(-c2ccc(N)c(C)c2)ccc1N
inactive: Potency [1] | Potency [2] | Potency [3] | outcome [4] | outcome [6] | Potency [7] | Potency [8] | Potency [9] | Potency [10] | Potency [11] | Potency [12] | outcome [13] | Potency [14] | Potency [16]
